Reference: the supplement of paper PMC10849652
About 7,900 targets were measured; listed, in parts, are those with a hit and a random draw of the rest. About 0.6% of all pairs of compound and target were hits. A number with no mark means an inactive call.

Columns and labels:
Experiment in all cases: log2 fold change, soluble protein after heating vs DMSO (PISA); higher = thermal stabilisation; K562 cells, 10 uM, 30 min; active = over 0.2 and 3.5 SD of the protein, either way, in both replicates (recomputed)
[1] = compound: CS(=O)(=O)c1ccc(-c2cnc(N)c(C(=O)Nc3ccccc3)n2)cc1
Method in brief: (§1)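 Quantification of soluble protein used TMTpro 16plex LC-MS/MS, with channel sums equalised. Samples were the supernatant after 21,000xg for 90 min of pooled aliquots from K562 cells (2×10^6 cells/mL) treated with 10 μM compound for 30 min, heated for 3 min over 48°C-58°C, and extracted in PBS with 0.5% NP-40 at 4°C. Values, from duplicates, describe thermal stability against control samples on a log2 fold-change scale.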

crizotinib = compound: C[C@@H](Oc1cc(-c2cnn(C3CCNCC3)c2)cnc1N)c1c(Cl)ccc(F)c1Cl [crizotinib]
Method in brief: as §1

[2] = compound: C[C@@H]1COCCN1C2=NC(=NC(=C2)C3(CC3)S(=O)(=O)C)C4=C5C=CNC5=CC=C4
Method in brief: as §1

[3] = compound: C[C@H](C1=CC=C(C=C1)C(=O)NC2=C3C=CNC3=NC=C2)N
Method in brief: as §1

duvelisib = compound: C[C@H](Nc1ncnc2nc[nH]c12)c1cc2cccc(Cl)c2c(=O)n1-c1ccccc1 [duvelisib]
Method in brief: as §1

gandotinib = compound: Cc1cc(Nc2cc(CN3CCOCC3)c3nc(C)c(Cc4ccc(Cl)cc4F)n3n2)n[nH]1 [gandotinib]
Method in brief: as §1

tozasertib = compound: Cc1cc(Nc2cc(N3CCN(C)CC3)nc(Sc3ccc(NC(=O)C4CC4)cc3)n2)n[nH]1 [tozasertib]
Method in brief: as §1

[4] = compound: Cc1cc(SCc2sc(-c3ccc(C(F)(F)F)cc3)nc2C)ccc1OCC(=O)O
Method in brief: as §1

doramapimod = compound: Cc1ccc(-n2nc(C(C)(C)C)cc2NC(=O)Nc2ccc(OCCN3CCOCC3)c3ccccc23)cc1 [doramapimod]
Method in brief: as §1

ispinesib = compound: Cc1ccc(C(=O)N(CCCN)[C@@H](c2nc3cc(Cl)ccc3c(=O)n2Cc2ccccc2)C(C)C)cc1 [ispinesib]
Method in brief: as §1

Sequence of UniProt P09622 (P09622 whole entry, looked up): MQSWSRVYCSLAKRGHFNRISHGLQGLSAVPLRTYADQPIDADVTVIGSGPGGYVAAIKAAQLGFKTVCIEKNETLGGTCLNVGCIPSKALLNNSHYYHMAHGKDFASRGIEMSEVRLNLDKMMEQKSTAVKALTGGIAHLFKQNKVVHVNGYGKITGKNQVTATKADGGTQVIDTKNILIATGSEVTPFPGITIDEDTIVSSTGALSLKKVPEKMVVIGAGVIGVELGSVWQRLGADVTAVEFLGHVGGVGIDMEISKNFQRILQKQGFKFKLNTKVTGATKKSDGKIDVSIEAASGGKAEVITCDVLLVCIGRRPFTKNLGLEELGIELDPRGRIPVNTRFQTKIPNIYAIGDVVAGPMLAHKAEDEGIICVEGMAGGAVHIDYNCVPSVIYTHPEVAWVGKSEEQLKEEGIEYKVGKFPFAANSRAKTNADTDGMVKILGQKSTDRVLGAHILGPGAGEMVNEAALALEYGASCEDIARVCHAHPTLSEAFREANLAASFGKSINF
Sequence of UniProt Q9GZT9 (Q9GZT9 whole entry, looked up): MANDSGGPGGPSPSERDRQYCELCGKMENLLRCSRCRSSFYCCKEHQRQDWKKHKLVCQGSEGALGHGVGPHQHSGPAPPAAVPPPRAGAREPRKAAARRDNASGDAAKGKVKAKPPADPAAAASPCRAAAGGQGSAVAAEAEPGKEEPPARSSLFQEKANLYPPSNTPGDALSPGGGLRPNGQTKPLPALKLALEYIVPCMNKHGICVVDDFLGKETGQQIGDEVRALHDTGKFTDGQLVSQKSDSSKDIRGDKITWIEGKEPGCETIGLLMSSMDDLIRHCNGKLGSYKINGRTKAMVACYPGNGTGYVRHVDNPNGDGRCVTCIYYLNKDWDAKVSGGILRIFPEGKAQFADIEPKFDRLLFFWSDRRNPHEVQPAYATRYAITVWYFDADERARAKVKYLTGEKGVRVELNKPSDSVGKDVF
Sequence of UniProt O75822 (O75822 whole entry, looked up): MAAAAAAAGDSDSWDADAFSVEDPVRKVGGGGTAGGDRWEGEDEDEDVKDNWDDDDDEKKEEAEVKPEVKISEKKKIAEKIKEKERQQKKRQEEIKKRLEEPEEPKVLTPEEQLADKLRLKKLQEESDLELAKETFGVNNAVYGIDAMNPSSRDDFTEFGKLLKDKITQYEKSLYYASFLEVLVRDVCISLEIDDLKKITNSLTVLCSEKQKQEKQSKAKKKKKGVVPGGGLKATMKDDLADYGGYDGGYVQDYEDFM
Sequence of UniProt Q8IX18 (Q8IX18 whole entry, looked up): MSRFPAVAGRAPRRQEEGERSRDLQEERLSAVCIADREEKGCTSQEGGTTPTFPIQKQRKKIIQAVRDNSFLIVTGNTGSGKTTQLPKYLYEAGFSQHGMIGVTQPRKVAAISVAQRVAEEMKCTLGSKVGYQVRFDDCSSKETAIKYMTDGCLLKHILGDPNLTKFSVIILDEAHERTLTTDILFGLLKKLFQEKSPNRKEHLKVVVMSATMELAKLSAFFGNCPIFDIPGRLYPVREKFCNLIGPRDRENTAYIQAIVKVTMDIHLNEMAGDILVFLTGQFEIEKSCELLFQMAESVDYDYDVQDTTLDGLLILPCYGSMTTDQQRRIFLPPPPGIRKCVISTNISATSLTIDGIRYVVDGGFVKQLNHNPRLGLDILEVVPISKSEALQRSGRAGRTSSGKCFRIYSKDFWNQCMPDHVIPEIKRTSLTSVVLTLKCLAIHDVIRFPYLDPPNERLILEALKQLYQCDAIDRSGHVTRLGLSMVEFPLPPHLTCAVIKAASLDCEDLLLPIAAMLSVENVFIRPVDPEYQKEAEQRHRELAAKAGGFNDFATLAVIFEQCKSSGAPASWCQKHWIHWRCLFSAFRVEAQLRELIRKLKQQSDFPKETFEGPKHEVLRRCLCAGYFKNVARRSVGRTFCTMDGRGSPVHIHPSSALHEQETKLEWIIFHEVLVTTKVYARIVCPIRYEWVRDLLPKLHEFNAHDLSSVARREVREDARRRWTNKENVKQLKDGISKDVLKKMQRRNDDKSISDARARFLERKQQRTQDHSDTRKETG
Sequence of UniProt P10619 (P10619 whole entry, looked up): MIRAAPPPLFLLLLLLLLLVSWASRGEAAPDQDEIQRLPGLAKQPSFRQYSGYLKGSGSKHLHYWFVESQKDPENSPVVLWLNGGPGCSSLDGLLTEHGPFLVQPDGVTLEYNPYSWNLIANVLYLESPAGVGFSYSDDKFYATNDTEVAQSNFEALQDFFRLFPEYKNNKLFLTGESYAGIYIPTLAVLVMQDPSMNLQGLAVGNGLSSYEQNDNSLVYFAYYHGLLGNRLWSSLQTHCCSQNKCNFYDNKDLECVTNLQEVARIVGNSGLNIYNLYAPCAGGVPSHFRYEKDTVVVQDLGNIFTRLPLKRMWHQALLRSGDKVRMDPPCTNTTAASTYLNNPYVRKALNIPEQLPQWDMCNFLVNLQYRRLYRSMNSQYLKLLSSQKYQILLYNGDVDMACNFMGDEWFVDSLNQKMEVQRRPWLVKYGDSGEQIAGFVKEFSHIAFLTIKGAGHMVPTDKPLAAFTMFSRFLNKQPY
Sequence of UniProt Q8TAG9 (Q8TAG9 whole entry, looked up): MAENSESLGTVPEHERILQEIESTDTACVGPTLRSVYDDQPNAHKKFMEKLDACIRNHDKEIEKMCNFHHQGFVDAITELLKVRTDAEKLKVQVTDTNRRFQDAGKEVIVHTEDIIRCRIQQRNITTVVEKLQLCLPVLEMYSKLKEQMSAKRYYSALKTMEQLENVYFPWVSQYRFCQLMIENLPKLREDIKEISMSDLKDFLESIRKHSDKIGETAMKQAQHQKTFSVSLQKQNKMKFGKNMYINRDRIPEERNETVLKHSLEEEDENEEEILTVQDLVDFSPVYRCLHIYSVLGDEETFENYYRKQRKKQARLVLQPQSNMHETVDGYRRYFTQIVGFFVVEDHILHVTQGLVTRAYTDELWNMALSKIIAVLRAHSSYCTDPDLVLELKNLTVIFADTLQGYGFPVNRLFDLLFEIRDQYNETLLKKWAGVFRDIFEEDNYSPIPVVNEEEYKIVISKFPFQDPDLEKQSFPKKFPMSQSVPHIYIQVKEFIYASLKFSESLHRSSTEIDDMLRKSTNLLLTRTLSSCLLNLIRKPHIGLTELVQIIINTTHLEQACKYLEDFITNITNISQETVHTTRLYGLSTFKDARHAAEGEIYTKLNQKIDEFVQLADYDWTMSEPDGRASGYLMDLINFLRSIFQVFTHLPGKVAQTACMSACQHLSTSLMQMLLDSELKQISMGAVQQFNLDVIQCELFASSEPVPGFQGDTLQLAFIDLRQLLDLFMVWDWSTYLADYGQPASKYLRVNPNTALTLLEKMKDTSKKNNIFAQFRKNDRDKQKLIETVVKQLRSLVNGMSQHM
Sequence of UniProt P41091 (P41091 whole entry, looked up): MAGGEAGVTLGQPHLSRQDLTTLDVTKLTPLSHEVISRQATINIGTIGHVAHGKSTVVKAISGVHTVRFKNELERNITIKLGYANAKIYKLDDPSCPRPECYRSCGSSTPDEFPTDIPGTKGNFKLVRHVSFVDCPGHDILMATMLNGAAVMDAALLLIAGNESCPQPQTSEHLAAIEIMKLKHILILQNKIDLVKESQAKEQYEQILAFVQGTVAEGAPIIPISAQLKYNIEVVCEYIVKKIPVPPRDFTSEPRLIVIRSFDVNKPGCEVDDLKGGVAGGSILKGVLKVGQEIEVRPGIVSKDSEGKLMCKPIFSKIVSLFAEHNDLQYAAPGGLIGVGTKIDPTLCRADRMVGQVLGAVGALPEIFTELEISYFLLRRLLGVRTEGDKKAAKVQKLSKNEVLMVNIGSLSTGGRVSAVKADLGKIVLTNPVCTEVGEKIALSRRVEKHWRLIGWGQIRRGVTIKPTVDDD
Sequence of UniProt P00374 (P00374 whole entry, looked up): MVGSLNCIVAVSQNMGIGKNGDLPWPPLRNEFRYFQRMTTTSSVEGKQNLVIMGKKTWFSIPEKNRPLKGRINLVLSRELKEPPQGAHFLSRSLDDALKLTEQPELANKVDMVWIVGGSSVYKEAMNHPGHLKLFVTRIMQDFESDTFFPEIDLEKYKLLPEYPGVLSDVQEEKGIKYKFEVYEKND
Sequence of UniProt P49366 (P49366 whole entry, looked up): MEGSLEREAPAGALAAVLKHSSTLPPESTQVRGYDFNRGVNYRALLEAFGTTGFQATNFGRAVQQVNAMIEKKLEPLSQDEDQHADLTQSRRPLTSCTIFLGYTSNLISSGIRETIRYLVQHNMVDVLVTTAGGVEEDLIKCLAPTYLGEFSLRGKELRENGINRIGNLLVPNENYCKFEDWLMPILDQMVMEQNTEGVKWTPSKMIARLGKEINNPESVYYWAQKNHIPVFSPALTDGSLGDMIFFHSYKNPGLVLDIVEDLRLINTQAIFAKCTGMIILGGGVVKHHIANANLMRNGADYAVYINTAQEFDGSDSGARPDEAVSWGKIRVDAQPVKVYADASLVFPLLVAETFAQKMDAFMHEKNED
Sequence of UniProt P07711 (P07711 whole entry, looked up): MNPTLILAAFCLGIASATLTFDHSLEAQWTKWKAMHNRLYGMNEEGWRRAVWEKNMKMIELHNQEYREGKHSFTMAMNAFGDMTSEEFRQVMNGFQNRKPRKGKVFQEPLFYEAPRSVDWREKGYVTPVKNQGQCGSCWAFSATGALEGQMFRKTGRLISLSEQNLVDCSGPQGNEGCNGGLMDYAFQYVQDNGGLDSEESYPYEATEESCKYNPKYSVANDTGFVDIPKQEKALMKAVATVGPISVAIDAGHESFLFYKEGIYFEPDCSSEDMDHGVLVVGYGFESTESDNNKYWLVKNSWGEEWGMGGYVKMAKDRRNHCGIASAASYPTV
Sequence of UniProt Q96DA6 (Q96DA6 whole entry, looked up): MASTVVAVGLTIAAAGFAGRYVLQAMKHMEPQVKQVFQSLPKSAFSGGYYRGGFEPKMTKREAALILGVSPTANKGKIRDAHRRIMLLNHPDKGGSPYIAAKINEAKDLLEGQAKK

| Target | log2 fold change [1] | log2 fold change (crizotinib) | log2 fold change [2] | log2 fold change [3] | log2 fold change (duvelisib) | log2 fold change (gandotinib) | log2 fold change (tozasertib) | log2 fold change [4] | log2 fold change (doramapimod) | log2 fold change (ispinesib) |
| --- | --- | --- | --- | --- | --- | --- | --- | --- | --- | --- |
| EXOC6 (UniProt Q8TAG9) | 0.001 | -0.206 | -0.038 | 0.033 | -0.095 | -0.098 | 0.037 | 0.1 | 0.02 | -0.363 (active) |
| CTSL (UniProt P07711) | 0.025 | -0.489 (active) | -0.02 | 0.021 | -0.07 | 0.006 | -0.081 | -0.013 | 0.018 | -0.199 |
| DCAF6 isoform 3 (UniProt Q58WW2) | -0.008 | 0.132 | 0.026 | -0.054 | 0.025 | -0.024 | -0.034 | -0.058 | 0.056 | 0.027 |
| EGLN1 (UniProt Q9GZT9) | 0.01 | -0.029 | -0.064 | -0.035 | 0.029 | -0.036 | 0.044 | 0 | -0.014 | -0.04 |
| DNAJC19 (UniProt Q96DA6) | 0.008 | -0.073 | 0.055 | -0.089 | 0.004 | 0.011 | 0.007 | -0.017 | -0.011 | -0.069 |
| DOCK8 (UniProt Q8NF50) | 0.216 | -0.011 | -0.075 | 0.67 (active) | 0.038 | 0.146 | -0.119 | -0.036 | -0.004 | -0.402 |
| EIF2S3 (UniProt P41091) | -0.071 | -0.014 | -0.219 (active) | 0.053 | -0.037 | 0.077 | -0.031 | 0.014 | 0.038 | -0.088 |
| DHX40 (UniProt Q8IX18) | 0.018 | -0.109 | -0.003 | 0.03 | 0.005 | -0.079 | -0.089 | 0.01 | 0.065 | -0.215 |
| DLD (UniProt P09622) | -0.068 | -0.023 | 0.019 | -0.042 | 0.016 | -0.02 | -0.009 | 0.014 | -0.016 | -0.083 |
| DHFR (UniProt P00374) | -0.009 | 0.956 (active) | -0.015 | 0.239 | 0.604 (active) | -0.194 | -0.151 | 0.048 | 0.179 | -0.207 |
| CTSA (UniProt P10619) | 0.032 | -0.563 (active) | 0.002 | -0.036 | -0.039 | 0.043 | 0.011 | 0.003 | 0.009 | -0.237 (active) |
| DHPS (UniProt P49366) | 0.015 | -0.008 | 0.043 | -0.047 | 0.059 | 0.032 | -0.046 | -0.054 | 0.051 | 0.067 |
| F5 (UniProt P12259) | 0.081 | 0.257 | -0.064 | 0.057 | -0.036 | 0.023 | 0.004 | 0.223 | 0.019 | 0.055 |
| EIF3J (UniProt O75822) | -0.024 | -0.012 | 0.009 | -0.035 | 0.048 | -0.157 | 0.038 | 0.005 | -0.022 | 0.099 |
